# From PubChem BioAssay
# This is a sample that favours compounds with a hit; in the whole collection about 9.2% have one here.
# Rab9 prom act – qHTS Assay for Rab9 Promoter Activators | Huh7 Rab9 promoter-luciferase reporter, luminescence, 24 h | Potency, µM (doses to about 9.22 µM), for inactives: at the highest dose activation, negative = inhibition, actives largely listed as activators | 320,000 tested, 2.8% active | AID 485297, 2010; further: % of control where 0% means no effect; nearly all actives have a fitted effect of over 60% in size
#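 Measured in stably transfected Huh7 cells bearing a Rab9 promoter–luciferase construct: 24 h compound treatment at 37 °C, followed by luminescence detection.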
# ELG1 genotoxic – qHTS screen for small molecules that induce genotoxicity in human embryonic kidney (HEK293T) cells expressing luciferase-tagged ELG1. 330,000 tested, 1.3% active. AID 504466, 2011. Potency, µM (titrated, usually from 46 µM), for inactives: at the top dose activity change, positive = activation, most hits filed as activators. HEK293T ELG1-luciferase reporter, luminescence, 16 h; further: % of control where 0% means no effect; nearly all actives have a fitted effect of over 60% in size
#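 Cells (2,000/well) expressing the ELG1-luciferase fusion are dosed by pin tool and kept 16 hr at 37 °C, 5% CO2. Signal comes from ONE-Glo luciferase reagent after 30 min at room temperature.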
# FLuc counter – qHTS profiling assay for firefly luciferase inhibitor/activator using purifed enzyme and Km concentrations of substrates (counterscreen for miR-21 project). Luciferin 4-monooxygenase (Photinus pyralis), P08659. Potency, µM (titrated, usually from 57.5 µM), without a hit: top-dose activity change, negative = inhibition, actives largely listed as inhibitors. 360,000 tested, 6.9% active. purified FLuc, Km substrates, luminescence inhibition;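 further: plate controls were vehicle for no effect and reference inhibitor for full effect; nearly all actives have a fitted effect of over 55% in size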
# Target sequence (P08659 whole entry, looked up): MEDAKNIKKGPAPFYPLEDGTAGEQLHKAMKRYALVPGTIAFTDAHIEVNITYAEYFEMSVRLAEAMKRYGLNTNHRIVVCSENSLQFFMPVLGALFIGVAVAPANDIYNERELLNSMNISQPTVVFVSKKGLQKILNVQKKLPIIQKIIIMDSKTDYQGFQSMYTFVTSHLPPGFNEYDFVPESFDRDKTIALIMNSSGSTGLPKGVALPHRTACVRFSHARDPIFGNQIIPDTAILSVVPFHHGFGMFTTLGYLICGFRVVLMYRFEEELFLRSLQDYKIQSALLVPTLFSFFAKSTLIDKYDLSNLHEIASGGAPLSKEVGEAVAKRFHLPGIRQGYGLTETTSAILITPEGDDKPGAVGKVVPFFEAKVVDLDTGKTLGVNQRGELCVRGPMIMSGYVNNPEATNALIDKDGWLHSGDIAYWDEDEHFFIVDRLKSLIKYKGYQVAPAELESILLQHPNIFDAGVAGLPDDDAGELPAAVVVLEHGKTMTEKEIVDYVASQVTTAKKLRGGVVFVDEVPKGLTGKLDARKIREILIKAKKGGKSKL
#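 Purified P. pyralis luciferase (10nM final) with 10uM D-luciferin and 10uM ATP (Km levels) in 50mM Tris acetate pH 7.5, 10mM Mg acetate, 0.01% Tween-20, 0.05% BSA; qHTS 6-point titration, ~60 µM downward; luminescence read.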
# ELG1 DNA repair – qHTS screen for small molecules that inhibit ELG1-dependent DNA repair in human embryonic kidney (HEK293T) cells expressing luciferase-tagged ELG1. HEK293T ELG1-luciferase reporter, luminescence, 16 h; DNA damage induced by 5-fluorouridine. Potency, µM (top dose mostly 46.1 µM), for inactives: at the highest dose activity change, negative = inhibition, most hits filed as inhibitors. 330,000 tested, 2.3% active. AID 504467, 2011; further: on the % scale 0 is the no-effect control and ±100 the full control effect; nearly all actives have a fitted effect of over 55% in size
#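 Step one: seed 2,000 cells per well. Step two: pin-transfer compound or DMSO alongside 5-fluorouridine. Step three: incubate 16 hr, 37 °C, 5% CO2. Step four: add ONE-Glo, wait 30 min, read luminescence.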
# SMN2 splice enh – qHTS Assay for Enhancers of SMN2 Splice Variant Expression; HEK293 SMN2-luciferase splicing reporter, luminescence, 30-36 h; Potency, µM (top dose mostly 46.1 µM), for the others: top-dose activity change, positive = activation, actives largely listed as activators; 210,000 tested, 2.8% active; AID 1458, 2008; further: % of control where 0% means no effect; nearly all actives have a fitted effect of over 55% in size
#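 qHTS luciferase splicing reporter: luminescence rises when SMN2 exon 7 is included in transfected HEK293 cells. Compound exposure lasted 30-36 h at 37C, with 4.5 mM final sodium butyrate as control, followed by a ONE-Glo read.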
# NPC1 prom act – qHTS Assay for NPC1 Promoter Activators; Huh7 NPC1 promoter luciferase reporter, 24 h; Potency, µM (series often up to 9.22 µM), without a hit: at the top dose activation, hits mostly activators; 320,000 tested, 2.4% active; further: % of control where 0% means no effect; nearly all actives have a fitted effect of over 60% in size
#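 Quantitative HTS used a cell-based reporter: Huh7 cells stably bearing the NPC1 promoter upstream of luciferase were treated with compounds for 24 h, and promoter activation was read as luminescence.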
# * = called active by the depositor; u = inconclusive; x = no result shown; [ ] = another dose, or the depositor's remark. The call rests on the fitted dose curve; in most records, active means well fitted curve in the direction sought with a large enough effect; inconclusive means small, poorly fitted or top-dose-only effect, or another doubt; inactive means no such curve, though single readings can be large; an effect the other way counts as inactive or inconclusive. Potency means the concentration at half of the fitted maximal effect.
SMILES,Rab9 prom act,ELG1 genotoxic,FLuc counter,ELG1 DNA repair,SMN2 splice enh,NPC1 prom act
Cc1ccc(Cl)cc1Nc1nn2c(=O)c3ccc(C(=O)NC(C)c4ccccc4)cc3nc2s1 (stereo not drawn),x,x,-4%,x,x,x
O=C(CCCN1C(=O)C(c2ccccc2)Oc2cccnc21)Nc1cccc(F)c1 (stereo not drawn),0%,0%[9.26 µM],-1%,-2%,x,u
COc1ccccc1N(C)S(=O)(=O)c1ccc(Cl)c(C(=O)NCc2ccco2)c1,x,-2%,x,21µM*,x,x
O=C(CSc1nnc(-c2ccccc2O)o1)N1CCCCC1,26%,u,11µM*,u,x,24%
CCN(CC)CC1CCCCN1CC(=O)N1c2ccccc2C(=O)Nc2cccnc21 (stereo not drawn),-3%,x,3%,x,0%,-3%
O=C(NCCc1cccs1)C1CC(c2ccccc2[N+](=O)[O-])=NO1 (stereo not drawn),u,15%,15µM*,u,24%,u
CCCC1=NN2C(=N)/C(=C\c3cc(C)n(Cc4ccccc4)c3C)C(=O)N=C2S1,-6%,-4%,u,-7%,x,0%
CCCCc1cc2c(cn1)=C(OC(=O)c1ccc(Cl)nc1)C(C)(OC(=O)CC)C(=O)C=2 (stereo not drawn),x,x,x,x,-7%[9.22 µM],x
CCCCCC(=O)Nc1ccc2ccccc2c1,u,u,13µM*,u,u,u
Cc1ccc(-n2nc3ccc(NC(=O)/C=C/c4ccco4)cc3n2)cc1,u,u,u,u,14µM*,u
CC(C)Nc1oc(-c2cccc3ccccc23)nc1C#N,u,u,12µM*,u,10%,0%
CCCC(=O)Nc1ccc(NC(=O)c2cc3ccccc3o2)c(OC)c1,2.5µM*,18%,u,0%,x,4µM*
CCOC(=O)C1CCCN(C(=S)Nc2ccc(Nc3ccccc3)cc2)C1 (stereo not drawn),1.4µM*,9%,-7%,u,11µM*,u
CCN(CC)c1ccc(/C=C(/C#N)c2nc3ccc(C)cc3[nH]2)c(OC(C)C)c1,-2%,-5%,5.4µM*,u,-1%,-2%
CCCCN1C(=O)C(=O)N(CC(=O)N2CCc3ccccc32)C1=O,-2%,0%,x,12%,x,9%
Cc1nc(NC(=O)c2cnccn2)ccc1Br,2µM*,u,8.5µM*,u,x,2.8µM*
Cc1ccc(N2C(=O)Nc3cc(Cl)c(Cl)cc3N2O)cc1Cl,0%,1%,17µM*,-2%,-19%,-1%
CCN(CC)C(=O)CSc1nc2c(sc(=S)n2CC)c(=O)n1-c1ccccc1,-3%,2%,2%,u,-20%,2%
Cc1cccc(N2CCN(C(=O)C3CCN(S(=O)(=O)c4c(C)noc4/C=C/c4ccccc4F)CC3)CC2C)c1 (stereo not drawn),x,x,4%,x,x,x
Cc1noc(-c2ccc(-c3noc(-c4cccc(Cl)c4)n3)cc2)n1,x,x,-2%,x,x,x
O=C(c1ccccc1)c1cc2ccccc2oc1=O,13%,10%,-12%,u,x,16%
O=C(Nc1ccc([N+](=O)[O-])cn1)c1cccnc1,-6%,2%,-3%,-1%,x,0%
O=C(Nc1ccccc1)/C(=C/c1ccccc1)c1ccccc1,-1%,-3%,u,10µM*,9%,1%
CCOc1cc(N(CC)CC)ccc1/C=C(/C#N)c1nc2ccccc2[nH]1,u,0%,9.5µM*,u,-47%,5%
C=CCNC(=O)/C(C#N)=C/c1ccc2c(c1)OCCO2,7%,13%,12µM*,u,-5%,0%
SMILES,Rab9 prom act,ELG1 genotoxic,FLuc counter,ELG1 DNA repair,SMN2 splice enh,NPC1 prom act
CCN(CC)S(=O)(=O)c1ccc(-c2cn3cc(Cl)ccc3n2)cc1,20%,6%,u,24%,x,18%
c1ccc2sc(SN3CCOCC3)nc2c1,0%,4%,24µM*,21%,-6%,0%
COc1ccc(NC(=O)CSc2nc(C)cs2)c([N+](=O)[O-])c1,x,6%,x,u,x,x
CCOc1ccc(C(C)=O)cc1COc1ccc(C)nc1[N+](=O)[O-],-24%,-2%,0%,-17%,x,-29%
Cc1cc(C(=O)OCC(=O)N2CCCC2)c2ccccc2n1,8%,2%,2%,9%,23%,0%
Cc1cc(/C=N/NC(=O)c2ccccc2F)c(C)n1-c1ccccc1,0.63µM*,u,2.1µM*,u,13µM*,2.5µM*
NC(=O)N/N=C/c1cn(-c2ccccc2)nc1-c1cccnc1,-2%,6%,9.5µM*,17%,x,1%
O=C1COc2ccc(S(=O)(=O)Nc3ccc(F)cc3)cc2N1,0%,0%,-1%,1%,x,0%
COc1ccc(NC(=O)NC2CCCc3ccccc32)cc1OC (stereo not drawn),0%,6.5µM*,u,u,x,u
Cc1nc2ccc(-c3nc4ccccc4[nH]3)cc2[nH]1,0.63µM*,19%,4.8µM*,u,2.8µM*,1.4µM*
Cc1cc(/C(N)=N/OC(=O)c2ccc(Cl)cc2)no1,3.2µM*,12µM*,1.5µM*,u,x,3.5µM*
Cc1cc(NC(=O)CC2Oc3ccccc3NC2=O)ccc1Br (stereo not drawn),-3%,0%,-3%,3%,x,4%
Cc1cc(N=Nc2c(O)c3ccccc3[nH]c2=O)ccc1N=Nc1ccc(C(=O)N(C)C)cc1,u,17%,u,u,x,u
CC1(C)Cc2nc3sc4c(SCC(=O)O)ncnc4c3cc2CO1,u,5%,0.38µM*,u,x,u
CCc1cc(C(=O)NNC(=S)Nc2ccccc2C)cs1,2.8µM*,u,6.7µM*,u,14µM*,3.5µM*
Cc1ccc2oc(C(=O)NCC(c3ccc(Cl)cc3)N3CCOCC3)c(C)c2c1 (stereo not drawn),x,x,1%,x,x,x
CCCn1c(SCC(=O)N2CCc3ccccc32)nnc1-c1ccco1,2%,-5%,-2%,-9%,-1%,-16%
COc1ccccc1NC(=O)c1nnn(-c2ccc(F)cc2)c1C,x,x,0%,x,3%,x
COc1cc(C2N(C)C(=O)c3ccccc3N2C)ccc1O (stereo not drawn),0%,-1%,3%,3%,x,-4%
O=C(CCc1ccccc1)Nc1cc2c(cc1Cl)OCCO2,3.2µM*,u,11µM*,u,13µM*,3.5µM*
